Laboratory results as given in PubChem BioAssay.

biological target: Torsin-1A-interacting protein 2 (Homo sapiens) (UniProt Q8NFQ8); assay: LULL1 binders on small-molecule microarray, primary screen, cell lysate, human LULL1 lysate, 635/667 nm fluorescence (AID 1092); conditions: hLULL1 lysate binding, 635 nm fluorescence, higher = more signal;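 also: probe is lysate of COS7 cells overexpressing human LULL1; score merges per-feature 667 nm fluorescence with signal-to-noise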
Sequence (Q8NFQ8 whole entry, looked up): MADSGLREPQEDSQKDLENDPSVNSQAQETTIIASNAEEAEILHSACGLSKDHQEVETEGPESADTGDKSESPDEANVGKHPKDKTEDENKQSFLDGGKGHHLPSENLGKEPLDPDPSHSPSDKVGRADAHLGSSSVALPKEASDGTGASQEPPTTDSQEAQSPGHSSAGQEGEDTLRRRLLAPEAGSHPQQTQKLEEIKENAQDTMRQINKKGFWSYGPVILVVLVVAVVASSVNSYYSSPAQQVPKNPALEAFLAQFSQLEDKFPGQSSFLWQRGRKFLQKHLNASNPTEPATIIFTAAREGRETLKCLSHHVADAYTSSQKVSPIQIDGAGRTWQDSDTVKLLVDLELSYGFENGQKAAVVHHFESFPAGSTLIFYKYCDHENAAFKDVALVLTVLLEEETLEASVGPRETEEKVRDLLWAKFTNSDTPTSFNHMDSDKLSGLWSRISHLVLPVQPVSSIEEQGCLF

Compound | composite z-score
O=C1C2C=CC(C(O)c3ccc([N+](=O)[O-])cc3)N(Nc3ccccc3)C2C(=O)N1c1ccccc1 (centres undefined) | 2.68
CC(=O)NCCCC[C@@H]1NC(=O)[C@H]2C[C@@H](C(=O)NCCCCCC[N+](C)(C)C)[C@@H](c3ccc(O)cc3)N2C1=O | 3.04
CCCC[C@H]1OB(O)C[C@H]2C1=C(COC)C[C@H]1C(=O)C=CC(=O)[C@H]12 | 0.117
C[C@@H](OCc1ccccc1)C1NC(=O)[C@@]23C(=O)N[C@@H](Cc4ccccc4)C2[C@H](C)[C@@]2(C)O[C@H]2C3/C=C/C/C=C\CNC(=O)[C@H](Cc2ccccc2)NC1=O (some centres undefined) | 0.956
C=CCC(OC(C)=O)[C@@H]1[C@@H](N(Cc2ccc(-c3cccc(C(F)(F)F)c3)o2)C(=O)c2cccc3ccccc23)c2cc(OCCCO)ccc2N1C(=O)c1ccc2ccccc2c1 (some centres undefined) | -0.255
COCCn1c(C(=O)N2CCCC2)cc2c1C[C@H]1CN(C(=O)c3ccccc3)[C@@](Cc3ccccc3)(C(=O)OC)[C@@H]21 | 3.11
C=CC[C@@]12N=C(c3ccc(OCCCO)cc3)O[C@@H]1c1ccccc1N(Cc1ccccc1)C2=O | 3.14
C[C@]1(C(=O)NCC(F)(F)F)c2ccccc2C(=O)N(Cc2ccc(OC(F)(F)F)cc2)[C@H]1c1ccc(CO)cc1 | 1.03
O=C1N(CCS(=O)(=O)c2ccccc2)c2ccccc2[C@@H]2OC(c3ccc(OCCCO)cc3)=N[C@]12CCS(=O)(=O)c1ccccc1 | 3.46
CN(C)CCCC[C@@H]1NC(=O)[C@@H]2C[C@H](C(=O)NCCCCCCNC(=O)CS)[C@H](c3cccc(OCCO)c3)N2C1=O | 1.18
[N-]=[N+]=Nc1ccccc1[C@@H]1OC(c2ccc(OCCCO)cc2)=N[C@]1(Cc1ccccc1)C(N)=O | 2.04
C=CC[C@]1(C(=O)N(C)C)COC(c2ccc(OCCCO)cc2)=N1 | 2.75
O=C1O[C@@H](c2ccccc2)[C@@H](c2ccccc2)N2[C@@H](c3ccc(O)cc3)[C@]3(C(=O)Nc4ccc(C#CC5=CCCCC5)cc43)[C@@H](C(=O)N3CCCCCCC3)[C@H]12 | 3.44
CCCCC(=C=CC[C@@H](O)c1cccc(OCCO)c1)C[C@@H](O)COCc1ccccc1 | 0.866
[N-]=[N+]=NCc1ccccc1C[C@]1(C(=O)O)COC(c2ccc(OCCCO)cc2)=N1 | -0.0986
COC(=O)[C@]1(CO)N=C(c2ccc(OCCCO)cc2)O[C@@H]1c1ccccc1CN=[N+]=[N-] | 0.852
COc1ccc(NN2C(C(O)c3cc(C(F)(F)F)cc(C(F)(F)F)c3)C=CC3C(=O)N(C4CCCCC4)C(=O)C32)cc1 (centres undefined) | 2.59
CN(C)CCCC[C@@H]1NC(=O)[C@H]2C[C@@H](C(=O)NCc3ccc(F)cc3)[C@@H](c3ccc(O)cc3)N2C1=O | 1.42
CCCC=C(CCC)[C@@H](NC(=O)c1ccccc1)c1ccc(C(=O)OC)cc1 | 2.56
C=CCC(OC(C)=O)[C@@H]1[C@@H](N(Cc2cccc3ccccc23)C(=O)c2cccc3ccccc23)c2cc(OCCCO)ccc2N1C(=O)Cc1ccc2ccccc2c1 (some centres undefined) | -0.0809
C=C(COC)/C(=C/C[C@@H](OC(C)=O)c1ccccc1OCCO)c1cc(C(=O)OC)ccc1OC | 1.67
CO[C@H]1O[C@H](CO)[C@@H](OC(=O)Nc2ccc(C(F)(F)F)cc2)[C@H](OC(=O)Nc2ccccc2-c2ccccc2)[C@@H]1OC(=O)Nc1ccccc1-c1ccccc1 | 2.4
CCOC(=O)C[C@H]1[C@H](OC(=O)c2ccc(-c3ccccc3)cc2)[C@@H](NC(=O)CC(C)C)c2cc(OCCCO)ccc2N1C(=O)Cc1ccc(OC)cc1 | 0.734
CCOC(=O)C[C@H]1[C@H](OC(=O)c2cc3ccccc3oc2=O)[C@@H](NC(=O)C2CCCCC2)c2cc(OCCCO)ccc2N1C(=O)Cc1ccc(OC)cc1 | 0.727
N#Cc1ccc(C(O)C2C=CC3C(=O)NC(=O)C3N2Nc2ccccn2)cc1 (centres undefined) | 1.4
O=C1C2C=CC(C(O)c3cccs3)N(Nc3ccccc3)C2C(=O)N1c1ccccc1 (centres undefined) | 3.11
COC(=O)[C@@]1(Cc2ccc(OC)cc2)[C@H]2c3cc(C(=O)N4CCCC4)n(CCc4ccc(OC)c(Br)c4)c3C[C@H]2CN1C(=O)c1ccccc1 | 3.27
CO[C@H]1O[C@H](CO)[C@@H](OC(=O)Nc2ccc(C(F)(F)F)cc2)[C@H](OC(=O)Nc2ccccc2-c2ccccc2)[C@H]1OC(=O)Nc1ccccc1-c1ccccc1 | 3.29
CCOC(=O)C1=C(C(=O)OCC)N(S(=O)(=O)CC[Si](C)(C)C)[C@H](c2ccccc2)CC1 | 1.84
